# B1: unnamed (peptide)
# chain: IVNKPLPPLPVAGSS
# B2: unnamed (peptide)
# chain: KKAPPPVVKPKPRNF
# Tests used:
# Experiment in all cases: SPOT peptide array binding signal intensity (averaged, normalized) (arbitrary units (background-subtracted, floor 0; scale differs between SH3 domains)); higher = stronger binding of the SH3 domain to the peptide
# CaNbp2 = target: CaNbp2
# In short: (§1)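 Spot intensities were captured after detection with anti-GST antibody, an HRP-linked anti-mouse secondary and luminol, and quantified with Genespotter. The probes were GST-fused SH3 domains from four yeast species, produced in E. coli BL21(DE3), purified on glutathione Sepharose and incubated at 10 μg/ml overnight at 4°C on cellulose-bound synthetic 15-mer peptides with cysteines replaced by serines. Binding signal is the normalized, background-subtracted spot intensity averaged over replicates, and its arbitrary units differ between domains.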
# CaRvs167 = target: CaRvs167
# In short: as §1
# CaRvs167-3 = target: CaRvs167-3
# In short: as §1
# CaSho1 = target: CaSho1
# In short: as §1
# CaSla1-D1-D2 = target: CaSla1-D1-D2
# In short: as §1
# CaSla1-D3 = target: CaSla1-D3
# In short: as §1
# ScAbp1 = target: ScAbp1
# In short: as §1
# ScBbc1 = target: ScBbc1
# In short: as §1
# ScBem1-D1 = target: ScBem1-D1
# In short: as §1
# ScBzz1-D1 = target: ScBzz1-D1
# In short: as §1
# ScBzz1-D2 = target: ScBzz1-D2
# In short: as §1
# ScCyk3 = target: ScCyk3
# In short: as §1
# ScFus1 = target: ScFus1
# In short: as §1
# ScHof1 = target: ScHof1
# In short: as §1
# ScHse1 = target: ScHse1
# In short: as §1
# ScLsb1 = target: ScLsb1
# In short: as §1
# ScLsb2 = target: ScLsb2
# In short: as §1
# ScLsb3 = target: ScLsb3
# In short: as §1
# ScLsb4 = target: ScLsb4
# In short: as §1
# ScMyo3 = target: ScMyo3
# In short: as §1
# ScMyo5 = target: ScMyo5
# In short: as §1
# ScNbp2 = target: ScNbp2
# In short: as §1
# ScPex13 = target: ScPex13
# In short: as §1
# ScRvs167 = target: ScRvs167
# In short: as §1
# ScSho1 = target: ScSho1
# In short: as §1
# ScSla1-D1-D2 = target: ScSla1-D1-D2
# In short: as §1
# ScSla1-D3 = target: ScSla1-D3
# In short: as §1
# SpAbp1-D1 = target: SpAbp1-D1
# In short: as §1
# SpBbc1 = target: SpBbc1
# In short: as §1
# SpBzz1-D1 = target: SpBzz1-D1
# In short: as §1
# SpBzz1-D2 = target: SpBzz1-D2
# In short: as §1
# SpCyk3 = target: SpCyk3
# In short: as §1
# SpHof1 = target: SpHof1
# In short: as §1
# SpHof1-2 = target: SpHof1-2
# In short: as §1
# SpHof1-3 = target: SpHof1-3
# In short: as §1
# SpHse1 = target: SpHse1
# In short: as §1
# SpLsb1 = target: SpLsb1
# In short: as §1
# SpLsb4 = target: SpLsb4
# In short: as §1
# SpMyo1 = target: SpMyo1
# In short: as §1
# SpNbp2 = target: SpNbp2
# In short: as §1
# SpPex13 = target: SpPex13
# In short: as §1
# SpRvs167 = target: SpRvs167
# In short: as §1
# SpSla1-D1-D2 = target: SpSla1-D1-D2
# In short: as §1
# SpSla1-D3 = target: SpSla1-D3
# In short: as §1
# AgAbp1 = target: AgAbp1
# In short: as §1
# AgBbc1 = target: AgBbc1
# In short: as §1
# AgBem1-D1 = target: AgBem1-D1
# In short: as §1
# AgBzz1-D1 = target: AgBzz1-D1
# In short: as §1
# AgBzz1-D2 = target: AgBzz1-D2
# In short: as §1
# AgCyk3 = target: AgCyk3
# In short: as §1
# AgFus1 = target: AgFus1
# In short: as §1
# AgHof1 = target: AgHof1
# In short: as §1
# AgHse1 = target: AgHse1
# In short: as §1
# AgLsb1 = target: AgLsb1
# In short: as §1
# AgLsb4 = target: AgLsb4
# In short: as §1
# AgMyo5 = target: AgMyo5
# In short: as §1
# AgNbp2 = target: AgNbp2
# In short: as §1
# AgRvs167 = target: AgRvs167
# In short: as §1
# AgSho1 = target: AgSho1
# In short: as §1
# AgSla1-D1-D2 = target: AgSla1-D1-D2
# In short: as §1
# AgSla1-D3 = target: AgSla1-D3
# In short: as §1
# CaAbp1-D1 = target: CaAbp1-D1
# In short: as §1
# CaAbp1-D2 = target: CaAbp1-D2
# In short: as §1
# CaBbc1 = target: CaBbc1
# In short: as §1
# CaBem1-D1 = target: CaBem1-D1
# In short: as §1
# CaBzz1-D1 = target: CaBzz1-D1
# In short: as §1
# CaBzz1-D2 = target: CaBzz1-D2
# In short: as §1
# CaCyk3 = target: CaCyk3
# In short: as §1
# CaFus1 = target: CaFus1
# In short: as §1
# CaHof1 = target: CaHof1
# In short: as §1
# CaHse1 = target: CaHse1
# In short: as §1
# CaLsb1 = target: CaLsb1
# In short: as §1
# CaLsb4 = target: CaLsb4
# In short: as §1
# CaMyo5 = target: CaMyo5
# In short: as §1
binder,measurement,setting,value
B1,SPOT peptide array binding signal intensity,CaNbp2,≤ 0
same,SPOT peptide array binding signal intensity,CaRvs167,1.17
same,SPOT peptide array binding signal intensity,CaRvs167-3,≤ 0
same,SPOT peptide array binding signal intensity,CaSho1,6570
same,SPOT peptide array binding signal intensity,CaSla1-D1-D2,338
same,SPOT peptide array binding signal intensity,CaSla1-D3,0.5
same,SPOT peptide array binding signal intensity,ScAbp1,378
same,SPOT peptide array binding signal intensity,ScBbc1,0.25
same,SPOT peptide array binding signal intensity,ScBem1-D1,≤ 0
same,SPOT peptide array binding signal intensity,ScBzz1-D1,≤ 0
same,SPOT peptide array binding signal intensity,ScBzz1-D2,≤ 0
same,SPOT peptide array binding signal intensity,ScCyk3,≤ 0
same,SPOT peptide array binding signal intensity,ScFus1,10
same,SPOT peptide array binding signal intensity,ScHof1,1300
same,SPOT peptide array binding signal intensity,ScHse1,32
same,SPOT peptide array binding signal intensity,ScLsb1,≤ 0
same,SPOT peptide array binding signal intensity,ScLsb2,≤ 0
same,SPOT peptide array binding signal intensity,ScLsb3,154
same,SPOT peptide array binding signal intensity,ScLsb4,≤ 0
same,SPOT peptide array binding signal intensity,ScMyo3,≤ 0
same,SPOT peptide array binding signal intensity,ScMyo5,≤ 0
same,SPOT peptide array binding signal intensity,ScNbp2,≤ 0
same,SPOT peptide array binding signal intensity,ScPex13,2500
same,SPOT peptide array binding signal intensity,ScRvs167,97.8
same,SPOT peptide array binding signal intensity,ScSho1,7450
same,SPOT peptide array binding signal intensity,ScSla1-D1-D2,288
same,SPOT peptide array binding signal intensity,ScSla1-D3,1.5
same,SPOT peptide array binding signal intensity,SpAbp1-D1,1580
same,SPOT peptide array binding signal intensity,SpBbc1,1
same,SPOT peptide array binding signal intensity,SpBzz1-D1,159
same,SPOT peptide array binding signal intensity,SpBzz1-D2,≤ 0
same,SPOT peptide array binding signal intensity,SpCyk3,3
same,SPOT peptide array binding signal intensity,SpHof1,2930
same,SPOT peptide array binding signal intensity,SpHof1-2,3490
same,SPOT peptide array binding signal intensity,SpHof1-3,5540
same,SPOT peptide array binding signal intensity,SpHse1,15
same,SPOT peptide array binding signal intensity,SpLsb1,47
same,SPOT peptide array binding signal intensity,SpLsb4,1.5
same,SPOT peptide array binding signal intensity,SpMyo1,184
same,SPOT peptide array binding signal intensity,SpNbp2,11
same,SPOT peptide array binding signal intensity,SpPex13,15
same,SPOT peptide array binding signal intensity,SpRvs167,1580
same,SPOT peptide array binding signal intensity,SpSla1-D1-D2,1200
same,SPOT peptide array binding signal intensity,SpSla1-D3,≤ 0
B2,SPOT peptide array binding signal intensity,AgAbp1,4680
same,SPOT peptide array binding signal intensity,AgBbc1,58
same,SPOT peptide array binding signal intensity,AgBem1-D1,44.5
same,SPOT peptide array binding signal intensity,AgBzz1-D1,316
same,SPOT peptide array binding signal intensity,AgBzz1-D2,101
same,SPOT peptide array binding signal intensity,AgCyk3,≤ 0
same,SPOT peptide array binding signal intensity,AgFus1,31
same,SPOT peptide array binding signal intensity,AgHof1,63.5
same,SPOT peptide array binding signal intensity,AgHse1,39
same,SPOT peptide array binding signal intensity,AgLsb1,1.75
same,SPOT peptide array binding signal intensity,AgLsb4,12.5
same,SPOT peptide array binding signal intensity,AgMyo5,≤ 0
same,SPOT peptide array binding signal intensity,AgNbp2,45
same,SPOT peptide array binding signal intensity,AgRvs167,6
same,SPOT peptide array binding signal intensity,AgSho1,15
same,SPOT peptide array binding signal intensity,AgSla1-D1-D2,8
same,SPOT peptide array binding signal intensity,AgSla1-D3,32.5
same,SPOT peptide array binding signal intensity,CaAbp1-D1,3270
same,SPOT peptide array binding signal intensity,CaAbp1-D2,6180
same,SPOT peptide array binding signal intensity,CaBbc1,154
same,SPOT peptide array binding signal intensity,CaBem1-D1,15.5
same,SPOT peptide array binding signal intensity,CaBzz1-D1,1220
same,SPOT peptide array binding signal intensity,CaBzz1-D2,2260
same,SPOT peptide array binding signal intensity,CaCyk3,5
same,SPOT peptide array binding signal intensity,CaFus1,45.5
same,SPOT peptide array binding signal intensity,CaHof1,1
same,SPOT peptide array binding signal intensity,CaHse1,1.25
same,SPOT peptide array binding signal intensity,CaLsb1,2.5
same,SPOT peptide array binding signal intensity,CaLsb4,15.5
same,SPOT peptide array binding signal intensity,CaMyo5,1.5
same,SPOT peptide array binding signal intensity,CaNbp2,36.5
same,SPOT peptide array binding signal intensity,CaRvs167,11
same,SPOT peptide array binding signal intensity,CaRvs167-3,8
same,SPOT peptide array binding signal intensity,CaSho1,23
same,SPOT peptide array binding signal intensity,CaSla1-D1-D2,3160
same,SPOT peptide array binding signal intensity,CaSla1-D3,4.75
same,SPOT peptide array binding signal intensity,ScAbp1,7880
same,SPOT peptide array binding signal intensity,ScBbc1,3
same,SPOT peptide array binding signal intensity,ScBem1-D1,6
same,SPOT peptide array binding signal intensity,ScBzz1-D1,178
same,SPOT peptide array binding signal intensity,ScBzz1-D2,60
same,SPOT peptide array binding signal intensity,ScCyk3,7
same,SPOT peptide array binding signal intensity,ScFus1,15
same,SPOT peptide array binding signal intensity,ScHof1,3.5
same,SPOT peptide array binding signal intensity,ScHse1,61
same,SPOT peptide array binding signal intensity,ScLsb1,20.5
same,SPOT peptide array binding signal intensity,ScLsb2,2
same,SPOT peptide array binding signal intensity,ScLsb3,≤ 0
same,SPOT peptide array binding signal intensity,ScLsb4,3.5
same,SPOT peptide array binding signal intensity,ScMyo3,≤ 0
same,SPOT peptide array binding signal intensity,ScMyo5,≤ 0
same,SPOT peptide array binding signal intensity,ScNbp2,32
same,SPOT peptide array binding signal intensity,ScPex13,0.5
same,SPOT peptide array binding signal intensity,ScRvs167,5.17
same,SPOT peptide array binding signal intensity,ScSho1,37.5
same,SPOT peptide array binding signal intensity,ScSla1-D1-D2,3640
same,SPOT peptide array binding signal intensity,ScSla1-D3,17
same,SPOT peptide array binding signal intensity,SpAbp1-D1,2160
same,SPOT peptide array binding signal intensity,SpBbc1,0.75
same,SPOT peptide array binding signal intensity,SpBzz1-D1,318
same,SPOT peptide array binding signal intensity,SpBzz1-D2,0.5
same,SPOT peptide array binding signal intensity,SpCyk3,1
same,SPOT peptide array binding signal intensity,SpHof1,12
same,SPOT peptide array binding signal intensity,SpHof1-2,13.2
same,SPOT peptide array binding signal intensity,SpHof1-3,31
same,SPOT peptide array binding signal intensity,SpHse1,117
same,SPOT peptide array binding signal intensity,SpLsb1,1140
same,SPOT peptide array binding signal intensity,SpLsb4,27
same,SPOT peptide array binding signal intensity,SpMyo1,7
same,SPOT peptide array binding signal intensity,SpNbp2,43
same,SPOT peptide array binding signal intensity,SpPex13,3.5
same,SPOT peptide array binding signal intensity,SpRvs167,≤ 0
same,SPOT peptide array binding signal intensity,SpSla1-D1-D2,5.5
same,SPOT peptide array binding signal intensity,SpSla1-D3,10.5

# From the supplement of paper PMC4466140
